Hit rate of the full screen: of about 310,000 compounds, about 14,000 (4.5%) showed an effect of 50% or more. The effect is printed as a negative number. For the sample, strong results were picked, then their nearest neighbours and some compounds at random.
These compounds were tested against human ether-à-go-go-related gene (hERG) potassium channel (human, UniProt Q12809) (assay: primary screen, population patch clamp on CHO cells stably expressing hERG; higher = less effect of the substance).
Description: Briefly, Chinese hamster ovary (CHO) cells stably expressing the hERG channel were dislodged from tissue culture flasks and dispensed into PPC plates. […] During the recording, background leak currents were estimated by a 100 ms step to -80 mV from an initial holding potential of -70 mV and subtracted from the subsequent current measurement. The campaign was conducted in two phases using slight differences in recording protocol. In the first phase, the initial voltage pulse used a 100 ms step to -30 mV from a holding potential of -70 mV, a 2 s conditioning step to +25 mV, and a 2 s test step to -30 mV. During the second phase of the screen, the potential during the conditioning step was raised to +45 mV. In both phases of the campaign, a secondary voltage pulse was applied using the same parameters as the second phase initial pulse. The initial and secondary pulses were applied in the absence of compound, and upon application of 1 μM and 10 μM test concentrations. […]
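Also: peak tail current of the secondary pulse compared with the same well before compound.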

Chain of human ether-à-go-go-related gene (hERG) potassium channel (Q12809 whole entry, looked up): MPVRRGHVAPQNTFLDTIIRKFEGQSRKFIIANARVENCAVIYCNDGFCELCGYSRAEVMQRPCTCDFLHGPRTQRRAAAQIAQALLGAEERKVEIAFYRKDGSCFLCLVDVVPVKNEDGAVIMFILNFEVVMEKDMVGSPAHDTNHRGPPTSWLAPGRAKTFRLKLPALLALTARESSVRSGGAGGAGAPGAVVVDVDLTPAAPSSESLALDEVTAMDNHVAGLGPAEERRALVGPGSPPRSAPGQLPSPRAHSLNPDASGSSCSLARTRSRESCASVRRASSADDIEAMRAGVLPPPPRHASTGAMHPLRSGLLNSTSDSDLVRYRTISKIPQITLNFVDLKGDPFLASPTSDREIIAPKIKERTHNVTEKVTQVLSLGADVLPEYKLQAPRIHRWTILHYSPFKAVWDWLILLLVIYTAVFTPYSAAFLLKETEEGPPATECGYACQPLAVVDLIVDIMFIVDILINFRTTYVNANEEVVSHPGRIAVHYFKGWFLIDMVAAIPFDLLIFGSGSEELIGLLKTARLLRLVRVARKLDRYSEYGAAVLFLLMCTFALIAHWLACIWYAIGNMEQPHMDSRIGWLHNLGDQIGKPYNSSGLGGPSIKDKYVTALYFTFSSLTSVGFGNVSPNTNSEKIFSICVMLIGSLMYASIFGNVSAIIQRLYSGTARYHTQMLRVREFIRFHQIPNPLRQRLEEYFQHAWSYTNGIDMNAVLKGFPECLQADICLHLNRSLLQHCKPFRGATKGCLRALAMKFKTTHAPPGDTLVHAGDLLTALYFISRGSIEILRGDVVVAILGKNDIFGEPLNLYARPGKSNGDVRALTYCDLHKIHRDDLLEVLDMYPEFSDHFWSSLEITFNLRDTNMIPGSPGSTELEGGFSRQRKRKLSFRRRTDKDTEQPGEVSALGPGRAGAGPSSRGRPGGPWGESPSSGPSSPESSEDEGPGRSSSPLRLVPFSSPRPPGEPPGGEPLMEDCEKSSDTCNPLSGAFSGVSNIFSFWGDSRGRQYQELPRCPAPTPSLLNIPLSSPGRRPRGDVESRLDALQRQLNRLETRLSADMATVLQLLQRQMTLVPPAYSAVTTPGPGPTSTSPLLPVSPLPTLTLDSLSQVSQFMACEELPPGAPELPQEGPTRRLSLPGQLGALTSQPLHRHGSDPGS

Row | Structure (SMILES) | hERG current change (%, negative = inhibition) at 10uM [%]
1 | O=C(COCC(=O)N/N=C/c1ccccc1F)N/N=C/c1ccccc1F | -54.8
2 | O=C(CSc1nc2ccccc2c(=O)n1CCCN1CCOCC1)NC12CC3CC(CC(C3)C1)C2 | -67.8
3 | CN1CCc2nc3ccc(Cl)cc3c(-c3ccccc3Cl)c2C1.Cl | -65.7
4 | CC[C@H]1CN(C)CCc2c([nH]c3ccccc23)C(=O)C[C@@H]1/C(=C\OC)C(=O)OC | -69.5
5 | COc1cc2cc(C(=O)N3CCOCC3)cc(-c3ccc(C)cc3)c2cc1OC | -8.61
6 | COc1ccc(Cl)cc1NC(=O)CN1CCCC1.Cl | 5.1
7 | Cc1csc(SCC(=O)Nc2sccc2C#N)n1 | -0.612
8 | Cc1cccc(NC(=O)CSCC(=O)Nc2cc(Cl)ccc2N2CCN(C)CC2)c1 | -72.8
9 | CN(C)C=O.O=C(NCCc1ccccc1)c1oc2ccccc2c1COc1ccccc1 | 12.4
10 | COc1ccc2oc(=O)c(C(=O)N3CCc4ccccc43)cc2c1 | 15.8
11 | CC(C)(Oc1ccc(Cl)cc1)C(=O)NCCN1C(=O)S/C(=C/c2cccnc2)C1=O | -62.9
12 | Cc1ccc(-c2nc(CS(=O)CC(=O)NCCCN3CC(C)CC(C)C3)c(C)o2)cc1 (stereo not shown) | -19.9
13 | COc1cc(C(=O)NCC2CCCO2)cc(OC)c1OC (stereo not shown) | 16.8
14 | CCCC(=O)N1CCN(c2ccc(NC(=O)c3cccs3)cc2Cl)CC1 | -66.8
15 | Cl.N=c1n(CCO)c2ccccc2n1Cc1ccc(Cl)cc1 | -40.1
16 | COC(=O)c1cccc(NC(=O)c2ccc3c(c2)C(=O)N(CC2CCCO2)C3=O)c1 (stereo not shown) | -24.3
17 | Cl.O=C(COc1ccc(Cl)cc1)N(c1ccccc1Cl)C1CN2CCC1CC2 (stereo not shown) | -50.5
18 | Cc1csc(NC(=O)CSc2nnc(CCNC(=O)c3cccs3)n2C)n1 | 8.1
19 | CCN1CCN(Cc2ccc(OC)c(OCc3ccccc3)c2)CC1 | -41.9
20 | Cc1ccc(Nc2nc(C(=O)NCc3ccco3)cs2)cc1 | -13.5
21 | Cc1ccc(S(=O)(=O)N2CCN(C(=O)c3ccc(S(=O)(=O)N4CCCC4)cc3)CC2)cc1 | -6.64
22 | CN(C)CCNc1nc(-c2ccccc2)c2c(c1C#N)CC(C)(C)OC2 | -42.4

Row | Structure (SMILES) | hERG current change (%, negative = inhibition) at 10uM [%]
23 | Cc1ccc(OCC(O)CN2CCOCC2)c(C)c1.Cl (stereo not shown) | 20.2
24 | CCc1cc2cccc(C)c2nc1SCC(=O)N1CCN(C(=O)c2ccco2)CC1 | -54.4
25 | C/C(=N\NC(=O)c1cc(O)cc(O)c1)c1ccc(NC(=O)Cc2ccccc2)cc1 | 14.2
26 | C/C(Cl)=C/Cn1c(SCC(C)C)nc2c1c(=O)[nH]c(=O)n2C | 15.2
27 | COc1ccc(C)c2sc(NNC(=O)COc3ccccc3)nc12 | 6.35
28 | CC(C)NC(=O)NC(=O)CSc1ncccn1 | 15.7
29 | CCOC(=O)N1CCN(c2nc(-c3ccc(Cl)cc3)cs2)CC1 | -8.2
30 | CCS(=O)(=O)N1CCN(c2cnn(-c3ccccc3)c(=O)c2Cl)CC1 | -29
31 | CCc1ccccc1NC(=O)c1cc2ncc(Br)cn2n1 | 9.22
32 | CC(C)OCCCNC(=S)N1CCC(C(=O)c2ccc3c(c2)OCCO3)CC1 | -22.9
33 | CC(C)N1CCN(Cc2nc(-c3ccccc3)cs2)CC1CCO (stereo not shown) | -47.7
34 | CCc1ccc(-c2csc3[n+]2CCN3C(C)=O)cc1.[Br-] | -29.1
35 | O=C(CSc1nncn1-c1ccccn1)Nc1ccccc1Cl | 4.16
36 | Nc1nc(NC(=O)/C=C/c2ccccc2)nn1-c1ccccc1 | -32.6
37 | Cc1ccc(-n2c(O)c(C=NC3CCS(=O)(=O)C3)c3ccccc3c2=O)c(C)c1 (stereo not shown) | -0.346
38 | CSc1ccc(C(=O)N2CCc3ccc(NC(=O)c4ccccn4)cc3C2)cc1 | -4.13
39 | COc1cc(C)c(-c2nc(CN3C[C@@H]4C[C@@H](C3)c3cccc(=O)n3C4)c(C)o2)cc1C | -57.6
40 | Cc1cccc(N2C(=O)NC(=O)/C(=C\c3cc(C)n(-c4sc5c(c4C#N)CCCC5)c3C)C2=O)c1C | 4.35
41 | C/C(=N\NC(=O)CCCOc1ccc(Cl)cc1C)c1ccc(C)o1 | 3.58
42 | Cc1ccc(C(=O)N2CC(=O)Nc3ccc(F)cc3C2c2ccccc2)cc1 (stereo not shown) | -4.56
43 | O=C(COc1ccc(-c2nnco2)cc1)Nc1c(F)cccc1F | 0.851
44 | COC(=O)CCC(=O)OC1(C)C(=O)C2=CN(C3CCCC3)C(c3ccc(OC)cc3)=CC2=C(Br)C1=O (stereo not shown) | -52.6

Row | Structure (SMILES) | hERG current change (%, negative = inhibition) at 10uM [%]
45 | CCN(CC)CCNC(=O)c1cc(S(=O)(=O)N2CCc3ccccc32)cn1C | -66.1
46 | Cn1c(=O)c2c(ncn2CC(COCc2ccc(Cl)cc2)OCc2ccc(Cl)cc2)n(C)c1=O (stereo not shown) | -51.1
47 | O=C(NCCCn1ccnc1)c1ccc(Cl)cc1 | -2.72
48 | O=C(NCC1CCCO1)c1ccc2c(=O)n(CCc3ccccc3)c(=O)[nH]c2c1 (stereo not shown) | 7.98
49 | O=[N+]([O-])c1ccc(Cl)c(/C=N/N2CCN(Cc3ccccc3)CC2)c1 | -1.74
50 | O=C(c1ccccc1CCc1ccccc1)N1CCCC1 | 9.12
51 | COc1cc(CNCC2CCCO2)ccc1OCC(N)=O.Cl (stereo not shown) | 16.3
52 | CCOCCCn1c(SCC(=O)Nc2ccccc2OC)nc2ccccc2c1=O | -45
53 | CCC1Sc2ccc(S(=O)(=O)CCC(=O)NC3CCCCCC3)cc2NC1=O (stereo not shown) | 16.1
54 | O=C(CNC(=O)c1ccccc1)N/N=C/C=C/c1ccccc1 | -1.96
55 | O=C(NN1C(=O)/C(=C/C=C/c2ccco2)SC1=S)c1ccncc1 | 15.3
56 | O=[N+]([O-])c1cccc(NNS(=O)(=O)c2ccccc2F)c1 | -29.4
57 | O=C(Nc1ccccc1Oc1ccccc1)C1CC1 | 12.2
58 | O=C(CN1CCN(Cc2ccc(Cl)cc2)CC1)N/N=C/c1cccs1 | -67.2
59 | O=C(C1CCC(Cn2c(=O)[nH]c3ccccc3c2=O)CC1)N1CCN(c2ccccc2)CC1 (stereo not shown) | 6.47
60 | O=C(CN(c1ccc(F)cc1)S(=O)(=O)c1ccc2c(c1)OCCO2)Nc1ccc2c(c1)OCO2 | 14.4
61 | COc1cc(C2c3[nH]c4ccccc4c3CCN2Cc2cn(C)nc2C)ccc1F (stereo not shown) | 1.02
62 | CCCCNC(=O)c1onc(CSc2ccc(Cl)cc2)c1C(=O)NCCCC | -20.5
63 | COc1ccc(OC2CCN(S(=O)(=O)c3ccccc3)CC2)cc1 | -11.6
64 | Cc1ccc(C(=O)c2cc([N+](=O)[O-])ccc2N2CCCCC2)cc1C | 6.24
65 | COc1cccc(NC(=O)Cc2nnc(SCC(=O)NC(C)c3ccccc3)n2C)c1 (stereo not shown) | 15.1
66 | COc1ccc(C2c3ccc4ccccc4c3Oc3ncn(CCN4CCOCC4)c(=N)c32)cc1OC (stereo not shown) | -53.4

Row | Structure (SMILES) | hERG current change (%, negative = inhibition) at 10uM [%]
67 | CC(OC(=O)c1ccc(-c2ccc(O)cc2)cc1)C(=O)NC1CCCCC1C (stereo not shown) | -6.35
68 | CCOC(=O)C(Sc1nnc2c3ccccc3n(CC)c2n1)C(=O)OCC | -28.7
69 | Cc1cc(C)c(NC(=S)N(CCCN2CCN(C)CC2)Cc2cccs2)c(C)c1 | -43.9
70 | C=CCn1c(COc2ccc(Cl)cc2)nnc1SCC(=O)N1CC(=O)Nc2ccccc21 | -63.5
71 | COc1ccc(S(=O)(=O)Cc2ccc(C(=O)NCc3ccccc3OC)o2)cc1 | -41.6
72 | COc1ccc(CCNC(=O)C2CCN(Cc3nc(-c4cccc(Cl)c4)oc3C)CC2)cc1OC | -85.2
73 | C/C(=N\OCC(=O)O)c1ccc(Cl)cc1 | 13.5
74 | CN(C)c1ccc(C(=S)N2CCCCC2)cc1 | 8.24
75 | CC(=O)Nc1ccc(S(=O)(=O)N2CCN(c3nnnn3-c3ccccc3)CC2)cc1 | 13.1
76 | O=C(Nc1ccccc1)C(Cc1cccs1)c1nn[nH]n1 (stereo not shown) | -0.965
77 | CC(C)(C)OC(=O)N1CCC[C@H]1c1nnc(SCc2c(Cl)cccc2Cl)o1 | -57.5
78 | N#Cc1ccsc1NC(=O)COc1ccc(-c2nnco2)cc1 | 1.95
79 | O=C(c1ccccc1)N1CCN(c2ncccn2)CC1 | 17.6
80 | Cn1c(SCC2CCCO2)nnc1-c1ccc([N+](=O)[O-])cc1 (stereo not shown) | -63.8
81 | Cc1ccc(Sc2nc(-c3ccccc3)nnc2C(F)(F)F)cc1 | 11.7
82 | CCC(C)(C)NC(=O)c1ccc2c(c1)S(=O)(=O)c1ccccc1C2=O | -16.8
83 | CNC(=O)CN1C(=O)c2cccc3cccc1c23 | 10.3
84 | Cc1cc2[nH]c3c(c[n+](C)c4ccccc34)c2cc1C.[I-] | -77.8
85 | Cc1cc(C)nc(SCCCNCc2ccccc2)n1.Cl | -3.19
86 | Cc1ccc(N2C(=O)C(CC(=O)Nc3cccc(F)c3)N(CCc3ccncc3)C2=O)cc1 (stereo not shown) | -52.3
87 | O=C(/C=C/c1ccccc1)Nc1ccc(NC(=O)c2cccs2)cc1 | 6.8
88 | Cc1ccc(C(=O)NC2CCN(Cc3ccccc3)CC2)cc1S(=O)(=O)N1CCOCC1 | -30.2

From PMC4336329 (PLoS ONE, 2015)
